Test results published in PubChem BioAssay (NCI).
About 83,000 compounds went through this panel and 20% of them were active in at least one assay; those are over-represented in the sample as a whole.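 Negative percent growth values reflect cell death: -40 means 40% of the cells present at the start died, and -100 means all died.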 Active and inactive are the calls of the source. How the source made its calls: active means growth percent below 10; inactive means the rest.

Columns and labels:
Assay in all cases: NCI-60 one-dose screen, 48 h (100 = growth as untreated, 0 = no growth, -100 = all killed)
Details in all cases: 10 µM unless noted
HCT-15 colon = test system: HCT-15 colon
HT29 colon = test system: HT29 colon
SNB-75 CNS = test system: SNB-75 CNS
SNB-19 CNS = test system: SNB-19 CNS
U251 CNS = test system: U251 CNS
PC-3 prostate = test system: PC-3 prostate
SK-MEL-5 melanoma = test system: SK-MEL-5 melanoma
UACC-62 melanoma = test system: UACC-62 melanoma
LOX IMVI melanoma = test system: LOX IMVI melanoma
SK-MEL-28 melanoma = test system: SK-MEL-28 melanoma
SK-MEL-2 melanoma = test system: SK-MEL-2 melanoma
EKVX NSCLC = test system: EKVX NSCLC
SN12C renal = test system: SN12C renal
UO-31 renal = test system: UO-31 renal
TK-10 renal = test system: TK-10 renal
ACHN renal = test system: ACHN renal
A498 renal = test system: A498 renal
CCRF-CEM leukemia = test system: CCRF-CEM leukemia
MOLT-4 leukemia = test system: MOLT-4 leukemia

Measured: growth

NC(N)=Nc1ccc(Oc2cccc(NC(N)=Nc3ccc(Br)cc3)c2)cn1
active: LOX IMVI melanoma 0.0918%
inactive: HCT-15 colon 85.4% | HT29 colon 59.7% | SNB-75 CNS 68.6% | SNB-19 CNS 18.8% | U251 CNS 43.1% | PC-3 prostate 38.2% | SK-MEL-5 melanoma 35.6% | UACC-62 melanoma 63.2% | SK-MEL-28 melanoma 82.9% | SK-MEL-2 melanoma 84.3% | EKVX NSCLC 62% | SN12C renal 20.6% | UO-31 renal 85% | TK-10 renal 69.1% | ACHN renal 95.5% | A498 renal 64.3% | CCRF-CEM leukemia 58.5% | MOLT-4 leukemia 65%

O=C1CCC(N2C(=O)c3ccc(NS(=O)(=O)c4ccccc4OC(F)(F)F)cc3C2=O)C(=O)N1 (stereo not drawn)
inactive: HT29 colon 78.4% | SNB-75 CNS 58% | SNB-19 CNS 39.6% | U251 CNS 75.8% | PC-3 prostate 46.4% | SK-MEL-5 melanoma 45.9% | UACC-62 melanoma 93.3% | LOX IMVI melanoma 105% | SK-MEL-28 melanoma 66.8% | SK-MEL-2 melanoma 83.7% | EKVX NSCLC 78.8% | SN12C renal 47.8% | TK-10 renal 63.4% | ACHN renal 87.5% | A498 renal 28.5% | CCRF-CEM leukemia 13.2%
active: HCT-15 colon 7.77% | UO-31 renal 3.53% | MOLT-4 leukemia 2.34%

COc1ccc2c(c1)c(CC(=O)[Se]CC#N)c(C)n2C(=O)c1ccc(Cl)cc1
active: HCT-15 colon 7.36% | HT29 colon -8.37% | PC-3 prostate 8.19% | SK-MEL-5 melanoma -6.8% | LOX IMVI melanoma -35.8% | EKVX NSCLC -2.11% | UO-31 renal -3.23% | TK-10 renal -5.49% | A498 renal -17.1% | CCRF-CEM leukemia 8.66%
inactive: SNB-75 CNS 73% | SNB-19 CNS 50.3% | U251 CNS 19.7% | UACC-62 melanoma 55.2% | SK-MEL-28 melanoma 37.6% | SK-MEL-2 melanoma 39.3% | SN12C renal 74% | ACHN renal 12%

CN(C)CCNC(=O)c1ccc(-c2nc3ccc4[nH]ncc4c3c3c2CCC3)cc1
inactive: HCT-15 colon 17.2% | HT29 colon 12.6% | SNB-75 CNS 40.3% | U251 CNS 25.3% | UACC-62 melanoma 15.8% | SK-MEL-28 melanoma 21.9% | EKVX NSCLC 15.3% | UO-31 renal 18.2% | TK-10 renal 22.1% | ACHN renal 12.8%
active: SNB-19 CNS 9.44% | PC-3 prostate 3.49% | SK-MEL-5 melanoma 7.44% | LOX IMVI melanoma -61% | SK-MEL-2 melanoma -22.8% | SN12C renal 7.23% | A498 renal -63.6% | CCRF-CEM leukemia 3.51% | MOLT-4 leukemia 7.28%

CN1CCN(Cc2ccc(NC(=O)c3cncc(C#Cc4cnc5ccc(OCC6(C)COC6)nn45)c3)cc2C(F)(F)F)CC1
active: HCT-15 colon -78.6% | HT29 colon -37.5% | SNB-75 CNS -68.7% | SNB-19 CNS -86.1% | U251 CNS -62% | PC-3 prostate -69% | SK-MEL-5 melanoma -93.2% | UACC-62 melanoma -90.5% | LOX IMVI melanoma -93.5% | SK-MEL-28 melanoma -89.2% | SK-MEL-2 melanoma -75.7% | EKVX NSCLC -83.3% | SN12C renal -76.2% | UO-31 renal -91.8% | TK-10 renal -73.7% | ACHN renal -96.1% | A498 renal -97.7% | CCRF-CEM leukemia 1.98% | MOLT-4 leukemia 1.9%

O=C(NCCn1ccnc1)c1ccc(-c2nc3ccc4[nH]ncc4c3c3c2CCCC3)cc1
inactive: HCT-15 colon 97.5% | HT29 colon 88.4% | SNB-75 CNS 52.6% | SNB-19 CNS 55.6% | U251 CNS 58.6% | PC-3 prostate 47.6% | SK-MEL-5 melanoma 89.9% | UACC-62 melanoma 28.8% | LOX IMVI melanoma 66.3% | SK-MEL-28 melanoma 62.4% | SK-MEL-2 melanoma 45.3% | EKVX NSCLC 87.6% | SN12C renal 81.6% | UO-31 renal 92.4% | TK-10 renal 77.7% | ACHN renal 88.4% | A498 renal 73.5% | CCRF-CEM leukemia 19.5% | MOLT-4 leukemia 29.1%

NC(N)=Nc1ccc(Oc2cccc(NC(N)=Nc3ccc(Cl)c(C(F)(F)F)c3)c2)cc1
active: PC-3 prostate 6.36% | LOX IMVI melanoma -26.5%
inactive: HCT-15 colon 84.3% | HT29 colon 46.7% | SNB-75 CNS 65% | SNB-19 CNS 13.9% | U251 CNS 23% | SK-MEL-5 melanoma 42% | UACC-62 melanoma 47.8% | SK-MEL-28 melanoma 70% | SK-MEL-2 melanoma 83% | EKVX NSCLC 64.4% | SN12C renal 31% | UO-31 renal 87% | TK-10 renal 74% | ACHN renal 87.8% | A498 renal 54% | CCRF-CEM leukemia 61.8% | MOLT-4 leukemia 51.9%

COc1ccc2c(c1)c(CC(=O)[Se]CC(=O)O)c(C)n2C(=O)c1ccc(Cl)cc1
inactive: HCT-15 colon 93% | HT29 colon 75.5% | SNB-75 CNS 101% | SNB-19 CNS 40.7% | U251 CNS 62% | PC-3 prostate 93.8% | SK-MEL-5 melanoma 56.7% | UACC-62 melanoma 63.6% | LOX IMVI melanoma 72.1% | SK-MEL-28 melanoma 90.3% | SK-MEL-2 melanoma 102% | EKVX NSCLC 103% | SN12C renal 58.5% | UO-31 renal 94.4% | TK-10 renal 104% | ACHN renal 103% | A498 renal 69.3% | CCRF-CEM leukemia 94.6% | MOLT-4 leukemia 99.8%

O=C(NNc1nc2cc(F)ccc2n2c(CN3CCC(O)C3)ccc12)c1cnccn1 (stereo not drawn)
active: SK-MEL-5 melanoma 4.28% | UACC-62 melanoma 0.128% | LOX IMVI melanoma -0.788% | MOLT-4 leukemia 3.23%
inactive: HCT-15 colon 25.7% | HT29 colon 23.8% | SNB-75 CNS 51.9% | SNB-19 CNS 22.3% | U251 CNS 19.9% | PC-3 prostate 25.2% | SK-MEL-28 melanoma 25.5% | SK-MEL-2 melanoma 20% | EKVX NSCLC 10.1% | SN12C renal 24.3% | UO-31 renal 11% | TK-10 renal 20.5% | ACHN renal 14.3% | A498 renal 26.2% | CCRF-CEM leukemia 10.3%

CCOc1ccccc1NC1=C(Cl)C(=O)c2nc(C)ccc2C1=O
active: HCT-15 colon -76.6% | PC-3 prostate 4.34% | SK-MEL-5 melanoma -97.8% | UACC-62 melanoma -29.1% | LOX IMVI melanoma -82.2% | SK-MEL-2 melanoma -15.7% | EKVX NSCLC -2.24% | SN12C renal -51% | UO-31 renal -93% | ACHN renal -99.1% | CCRF-CEM leukemia -6.33% | MOLT-4 leukemia -24.9%
inactive: HT29 colon 20% | SNB-75 CNS 101% | SNB-19 CNS 46.5% | U251 CNS 37.9% | SK-MEL-28 melanoma 14.6% | TK-10 renal 124% | A498 renal 78.8%

CC/C(=C/c1cc(OC)ccc1O)c1ccc2cc(OC)ccc2[o+]1
inactive: HCT-15 colon 23.9% | HT29 colon 15.7% | SNB-75 CNS 48.3% | SNB-19 CNS 47.3% | U251 CNS 66.5% | PC-3 prostate 40% | SK-MEL-5 melanoma 40.7% | UACC-62 melanoma 21.4% | LOX IMVI melanoma 60% | SK-MEL-28 melanoma 61.8% | SK-MEL-2 melanoma 71.8% | EKVX NSCLC 76.3% | SN12C renal 73.9% | UO-31 renal 68.7% | TK-10 renal 116% | ACHN renal 58.5% | A498 renal 29.5% | CCRF-CEM leukemia 39.3% | MOLT-4 leukemia 53.4%

N#Cc1cccc(CN2CCC3=C(C2)C(=O)N(Cc2ccc(Cl)cc2)C2=NCCN23)c1
inactive: HCT-15 colon 17.3% | HT29 colon 30.8% | SNB-75 CNS 60.9% | SNB-19 CNS 23.7% | U251 CNS 23.3% | PC-3 prostate 24.1% | SK-MEL-5 melanoma 13.1% | UACC-62 melanoma 29.9% | LOX IMVI melanoma 47.5% | SK-MEL-28 melanoma 48.3% | SK-MEL-2 melanoma 39.5% | EKVX NSCLC 26.8% | SN12C renal 23.9% | UO-31 renal 35.5% | TK-10 renal 52.3% | ACHN renal 33.2% | A498 renal 15% | CCRF-CEM leukemia 33.1% | MOLT-4 leukemia 53.2%

NC(N)=Nc1ccc(Oc2cccc(NC(N)=Nc3ccc(Cl)c(C(F)(F)F)c3)c2)cn1
inactive: HCT-15 colon 85.8% | HT29 colon 28.9% | SNB-75 CNS 69.3% | SNB-19 CNS 16.6% | U251 CNS 25.6% | PC-3 prostate 13.4% | SK-MEL-5 melanoma 31.9% | UACC-62 melanoma 40.2% | SK-MEL-28 melanoma 61.6% | SK-MEL-2 melanoma 59.5% | EKVX NSCLC 65.5% | SN12C renal 25.2% | UO-31 renal 78.9% | TK-10 renal 69.3% | ACHN renal 88.3% | A498 renal 36.7% | CCRF-CEM leukemia 23.9% | MOLT-4 leukemia 23.6%
active: LOX IMVI melanoma -59.8%

O=C(O)c1ccc(-n2cc(CNc3cc(F)c(F)c(F)c3)c(-c3ccc(F)cc3)n2)cc1
inactive: HCT-15 colon 68.1% | HT29 colon 108% | SNB-75 CNS 100% | SNB-19 CNS 95.3% | U251 CNS 97.8% | PC-3 prostate 79.2% | SK-MEL-5 melanoma 81.2% | UACC-62 melanoma 64.9% | LOX IMVI melanoma 105% | SK-MEL-28 melanoma 85.9% | SK-MEL-2 melanoma 78.7% | EKVX NSCLC 85.6% | SN12C renal 91.9% | UO-31 renal 77.4% | TK-10 renal 150% | ACHN renal 71.4% | A498 renal 97.6% | CCRF-CEM leukemia 82.7% | MOLT-4 leukemia 74.2%

COc1ccc(C(=O)c2c(N)c(C#N)cn2-c2ccccc2OC)cc1
inactive: HCT-15 colon 26% | SNB-75 CNS 29.3% | SNB-19 CNS 29.8% | U251 CNS 34.2% | PC-3 prostate 36.2% | UACC-62 melanoma 23.3% | LOX IMVI melanoma 23.8% | SK-MEL-28 melanoma 59.2% | SK-MEL-2 melanoma 45.3% | EKVX NSCLC 48.2% | SN12C renal 45.1% | UO-31 renal 47.9% | TK-10 renal 83.2% | ACHN renal 46.7% | CCRF-CEM leukemia 19.9% | MOLT-4 leukemia 30.5%
active: HT29 colon 6.81% | SK-MEL-5 melanoma 6.34% | A498 renal 7.39%

COc1ccc(Oc2ccc(/C=N/NC(=O)CSc3nc4ccccc4c(=O)n3-c3ccc(Cl)cc3)cc2)cc1
inactive: HCT-15 colon 56% | HT29 colon 16.1% | SNB-75 CNS 41.6% | SNB-19 CNS 61.5% | U251 CNS 36.5% | PC-3 prostate 63.7% | SK-MEL-5 melanoma 78% | UACC-62 melanoma 61.9% | LOX IMVI melanoma 14.7% | SK-MEL-28 melanoma 89.3% | SK-MEL-2 melanoma 97.6% | EKVX NSCLC 69.4% | SN12C renal 52.7% | UO-31 renal 47.7% | TK-10 renal 96.5% | A498 renal 72.9% | CCRF-CEM leukemia 63.5% | MOLT-4 leukemia 61.7%
active: ACHN renal 7.83%
